ChEMBL document CHEMBL1961873, “Compounds: GSK PKIS; Assays: Nanosyn kinase panel” (2012)

target: Serine/threonine-protein kinase PAK 6 (Homo sapiens) (UniProt Q9NQU5); settings: at 0.1 µM
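Note: mean PAK6 inhibition reported from the GSK PKIS screen.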

Chain of Serine/threonine-protein kinase PAK 6 (Homo sapiens) (Q9NQU5 whole entry, looked up): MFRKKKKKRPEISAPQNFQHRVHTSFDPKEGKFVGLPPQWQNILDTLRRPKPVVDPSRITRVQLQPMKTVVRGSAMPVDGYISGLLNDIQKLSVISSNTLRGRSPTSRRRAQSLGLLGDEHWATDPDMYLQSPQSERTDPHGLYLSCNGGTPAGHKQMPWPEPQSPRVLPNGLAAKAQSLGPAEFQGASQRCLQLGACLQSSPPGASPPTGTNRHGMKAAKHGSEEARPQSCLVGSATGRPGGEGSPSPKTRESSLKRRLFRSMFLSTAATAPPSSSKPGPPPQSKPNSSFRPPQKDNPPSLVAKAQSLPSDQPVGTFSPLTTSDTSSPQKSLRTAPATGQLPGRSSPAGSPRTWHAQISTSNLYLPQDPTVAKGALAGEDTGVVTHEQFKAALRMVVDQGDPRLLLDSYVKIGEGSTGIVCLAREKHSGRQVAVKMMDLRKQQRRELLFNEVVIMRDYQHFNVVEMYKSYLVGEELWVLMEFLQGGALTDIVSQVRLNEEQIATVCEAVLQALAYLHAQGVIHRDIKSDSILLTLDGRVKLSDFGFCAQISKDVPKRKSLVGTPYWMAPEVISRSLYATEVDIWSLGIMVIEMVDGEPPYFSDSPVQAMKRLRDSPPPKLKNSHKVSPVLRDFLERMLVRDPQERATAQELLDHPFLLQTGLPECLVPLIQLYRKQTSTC

Structure (SMILES) | inhibition [%]
NS(=O)(=O)c1ccc(N/C=C2\C(=O)Nc3ccc4ncsc4c32)cc1 | -9.73
CCn1c(-c2nonc2N)nc2c(C#CCN)ncc(OCCCN)c21 | 17
COc1cc(C=NNc2ncnc3c2cnn3Cc2ccccc2)ccc1O | -0.81
Fc1ccc(-c2ncn(C3CCNCC3)c2-c2ccnc(Oc3ccccc3)n2)cc1 | -8.85
COc1cccc(COc2cc(-n3cnc4ccccc43)sc2C(N)=O)c1 | 1.2
Nc1nonc1-c1nc2cnccc2n1C1CCCCC1 | -0.28
COc1cc2c(cc1Nc1nc(Nc3ccsc3C(N)=O)c3cc[nH]c3n1)N(C(=O)CN(C)C)CCC2 | 4.98
NS(=O)(=O)c1ccc(-c2ccc3c(NC(=O)C4CC4)n[nH]c3c2)cc1 | 7.47
COc1cccc(-n2ncc3c(N/N=C/c4ccncc4)ncnc32)c1 | -2.81
Cc1cc(-c2ccco2)cc(C)c1/C=C/c1cncc(-c2nn[nH]n2)c1 | 5.79
CCn1c(-c2nonc2N)nc2c(C#CC(C)(C)O)ncc(OCC3CCNCC3)c21 | 19.2
NC(=O)c1sc(-n2cnc3cc(C(F)(F)F)ccc32)cc1OCc1ccccc1Br | 3.56
CCn1c(-c2nonc2N)nc2c(C#CC(C)(C)O)nc(O[C@@H](CN)c3ccccc3)cc21 | 59.9
CCn1c(-c2nonc2N)nc2c(C#CC(C)(C)O)ncc(OC[C@@H]3CCCN3)c21 | 19.1
